Among all 310,000 compounds or so, about 14,000 (4.5%) showed an effect of 50% or more. The effect is printed as a negative number. The sample holds strong results, similar compounds and a random draw of the others, so the mix is not that of the screen.
biological target: human ether-à-go-go-related gene (hERG) potassium channel (human, UniProt Q12809); assay: primary screen, population patch clamp on CHO cells stably expressing hERG; higher = less effect of the substance
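Further: peak tail current of the secondary pulse compared with the same well before compound.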

Sequence of human ether-à-go-go-related gene (hERG) potassium channel (Q12809 whole entry, looked up): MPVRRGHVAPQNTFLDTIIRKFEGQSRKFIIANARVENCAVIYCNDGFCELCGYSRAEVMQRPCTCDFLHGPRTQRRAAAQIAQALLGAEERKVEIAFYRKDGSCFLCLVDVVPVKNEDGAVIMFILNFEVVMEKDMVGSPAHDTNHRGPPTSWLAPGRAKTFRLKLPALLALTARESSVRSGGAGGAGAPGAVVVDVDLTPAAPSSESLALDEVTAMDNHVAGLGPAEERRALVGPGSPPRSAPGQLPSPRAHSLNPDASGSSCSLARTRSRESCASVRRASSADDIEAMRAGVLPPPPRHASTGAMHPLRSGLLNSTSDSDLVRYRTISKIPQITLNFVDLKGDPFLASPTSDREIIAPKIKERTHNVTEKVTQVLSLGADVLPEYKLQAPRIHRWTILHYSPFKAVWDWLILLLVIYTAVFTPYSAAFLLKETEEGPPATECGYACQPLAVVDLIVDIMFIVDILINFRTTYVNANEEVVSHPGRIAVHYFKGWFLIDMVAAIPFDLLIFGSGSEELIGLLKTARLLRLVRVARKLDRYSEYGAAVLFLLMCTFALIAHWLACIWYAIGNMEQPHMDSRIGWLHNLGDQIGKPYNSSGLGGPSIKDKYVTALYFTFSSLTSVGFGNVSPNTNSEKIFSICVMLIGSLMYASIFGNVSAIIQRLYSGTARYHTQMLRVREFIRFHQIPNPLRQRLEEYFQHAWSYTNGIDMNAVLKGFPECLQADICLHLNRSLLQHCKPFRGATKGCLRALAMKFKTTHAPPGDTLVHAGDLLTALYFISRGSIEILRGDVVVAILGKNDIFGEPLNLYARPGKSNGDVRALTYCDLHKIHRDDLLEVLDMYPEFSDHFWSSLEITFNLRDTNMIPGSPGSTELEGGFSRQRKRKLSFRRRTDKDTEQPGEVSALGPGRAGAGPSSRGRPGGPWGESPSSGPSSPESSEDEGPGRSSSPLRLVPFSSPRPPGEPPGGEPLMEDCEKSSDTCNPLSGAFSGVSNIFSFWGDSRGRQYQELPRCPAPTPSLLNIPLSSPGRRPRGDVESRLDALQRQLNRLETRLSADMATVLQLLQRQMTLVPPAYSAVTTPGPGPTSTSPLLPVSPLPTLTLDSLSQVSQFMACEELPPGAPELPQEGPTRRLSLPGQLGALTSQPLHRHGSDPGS

Row | Structure (SMILES) | hERG current change (%, negative = inhibition) at 10uM [%]
1 | CCOc1cc(OCC)nc(S(C)(=O)=O)n1 | -0.891
2 | CCOc1ccc(NC(=O)COC(=O)c2cc([N+](=O)[O-])ccc2N2CCOCC2)cc1 | -43.8
3 | COc1ccc(C2CC(=O)c3cnn(-c4nc(C)cc(C)n4)c3C2)cc1OC (stereo not shown) | -4.84
4 | CNC(=O)c1cccn1-c1ccsc1C(=O)OC | 7.33
5 | CCN(CCCNC(=O)c1c(C)cc(=O)oc1C)c1ccccc1 | -52.7
6 | COc1ccccc1C(=O)Nc1ccc2c(c1)nc(CN1CCCCC1)n2C | -21.8
7 | O=C(NCCNC(=O)c1ccccc1)c1ccccc1 | 2.89
8 | O=C(NCc1ccccc1)C1CCCN(S(=O)(=O)c2ccc(Br)cc2)C1 (stereo not shown) | 23.4
9 | Cn1c(CN2CCOCC2)nc2cc(NC(=O)c3ccc(Cl)cc3)ccc21 | -34.2
10 | CCn1cc2nc(SCC(=O)Nc3ccccc3F)n(Cc3ccccc3)c(=O)c2n1 | -70.6
11 | CC1CC(C(F)(F)F)n2ncc(C(=O)O)c2N1 (stereo not shown) | 11.5
12 | CCN(CC)S(=O)(=O)c1ccc(C(=O)NCC2(N3CCOCC3)CCCCC2)cc1 | -67.3
13 | COC(=O)c1ccccc1S(=O)(=O)N1CCC(C(=O)OC(C)C(=O)NC(N)=O)CC1 (stereo not shown) | 29.7
14 | Cc1cccc(C(=O)Nc2c(C(=O)N3CCN(C)CC3)cnn2-c2ccccc2)c1 | -15.9
15 | COc1ccc(C)cc1NCc1cccc(OC)c1OC | 1.13
16 | CCS(=O)(=O)N1N=C(c2cccc(NS(C)(=O)=O)c2)CC1c1ccccc1 (stereo not shown) | -16.9
17 | O=C(Nc1ccccc1C(F)(F)F)N1CCCCCC1 | 8.71
18 | Cc1ccc2nc(NCCc3ccc(Cl)cc3)c3nncn3c2c1 | 8.75
19 | COc1ccc(CC(=O)N2CCN(c3ccc(F)cc3)CC2)cc1 | 1.52
20 | COc1cccc(N2CCN(C(=O)CC(C)(C)CC3=NS(=O)(=O)c4ccccc4N3)CC2)c1 | -6.09
21 | C=CCC1(CC=C)CCCN1C(=O)C1CCC(=O)N(CCc2ccccc2)C1 (stereo not shown) | -12.5

Row | Structure (SMILES) | hERG current change (%, negative = inhibition) at 10uM [%]
22 | CCN(CC(=O)NCC(=O)Nc1cccc(C)c1C)Cc1ccccc1 | 5.6
23 | CN1CCN(c2ccc(NS(=O)(=O)c3ccc(Cl)cc3)cn2)CC1 | -40.2
24 | O=S(=O)(c1ccc(F)cc1)N1CCN(c2nc(-c3ccc(F)cc3)cs2)CC1 | -8.44
25 | CCCCn1c(N)c(N(CCOC)C(=O)COC(=O)c2cc(CC)c(C)s2)c(=O)[nH]c1=O | 22
26 | Cc1nc2ncnn2c(Nc2ccc3c(c2)OCO3)c1Cc1ccccc1 | -55.1
27 | Cl.NC(=O)c1ccc(OCCC(O)N2CC=C(c3ccc(F)cc3)CC2)cc1 (stereo not shown) | -71.2
28 | O=C(NCCCCc1ccccc1)c1cccc(Br)c1 | -3.79
29 | O=C1CCN(Cc2ccccc2)CCN1[C@H](CSc1ccccc1)c1ccccc1 | -44.7
30 | CC(C)Cn1c(=S)[nH]c2ccccc2c1=O | 22
31 | Cn1cccc1C(=O)NC(=O)COC(=O)CCNS(=O)(=O)c1cccc(C(F)(F)F)c1 | -52.4
32 | CC1CCN(C(=S)Nc2cccc(S(=O)(=O)N(C)C)c2)CC1 | 11.1
33 | CCn1c(C2CCN(S(=O)(=O)c3ccc(OC)cc3)CC2)n[nH]c1=S | -18
34 | CCOc1ccccc1N(CC(=O)NC1CCCCC1)C(=O)CNC(=O)c1ccco1 | 8.1
35 | CCCCCCSc1nsc(N)n1 | -10.8
36 | Cc1ccc(OCc2nnc(SCC(=O)N3CCc4ccccc43)n2C)cc1 | 16.4
37 | COC(=O)c1ccccc1NC(=S)N(Cc1ccc2c(c1)OCO2)Cc1cc2ccc(C)cc2[nH]c1=O | 15.1
38 | O=C(O)C(=O)O.O=C(c1ccco1)N1CCN(S(=O)(=O)c2ccc([N+](=O)[O-])cc2)CC1 | -39.8
39 | Cc1cc(OCC(=O)NCC(O)c2ccccc2)c2c3c(c(=O)oc2c1)CCCC3 (stereo not shown) | 12.1
40 | CCN(CC)c1ccc(NC(=O)CN2CCN(CC(=O)Nc3ccc(F)cc3)CC2)cc1 | -76.4
41 | O=C1CC(N2CCN(C/C=C/c3ccccc3)CC2)C(=O)N1Cc1cccs1 (stereo not shown) | -74.8
42 | CN(CCC1CCOCC1)C(=O)C1CCC(=O)N(CCc2ccccc2)C1 (stereo not shown) | -15.1

Row | Structure (SMILES) | hERG current change (%, negative = inhibition) at 10uM [%]
43 | CCOC(=O)c1ccc(CNC(=O)CCC(=O)O)cc1 | 4.15
44 | Cc1nn(-c2ccc(N3CCCCC3)nn2)c(C)c1CCC(=O)Nc1cccc(F)c1 | -19
45 | COc1ccc(N2CCN(CCCNC(=O)Nc3ccccc3)CC2)cc1 | -64.5
46 | O=C(OCC(=O)N1CCCCCC1)c1cnc(Cl)c(Cl)c1 | -2.83
47 | Cc1ccc(NC(=O)CCNC(=O)c2ccc(Cl)cc2)cc1F | 9.19
48 | CC(=O)c1cccc(NC(=O)N2CCCC2C(=O)NCc2ccccc2)c1 (stereo not shown) | 15
49 | COC(=O)c1ccc(N2CCN(C(=O)c3ccccc3)CC2)c(NC(C)=O)c1 | -39.8
50 | COc1cccc(CC2(CO)CCCN(Cc3ccc(OC(F)F)cc3)C2)c1 (stereo not shown) | -68.6
51 | COc1ccc(Cn2nnnc2C(c2ccc(F)cc2)N2CCN(C3CCCC3)CC2)cc1 (stereo not shown) | -52.6
52 | COc1ccc(-c2coc3c(CN4CCOCC4)c(O)ccc3c2=O)cc1 | -21.1
53 | Cc1ccc(-n2cc(CNC(C)c3cnn(C)c3C)c(-c3ccc(F)cc3)n2)cc1 (stereo not shown) | -30.7
54 | CCCCN(CC)CCCNC(=O)C1c2ccccc2C(=O)N(C)C1c1cn(C)c2ccccc12 (stereo not shown) | -72.7
55 | COc1ccc(NC(=O)/C(C#N)=C\c2cc(C)n(-c3ccc(Oc4ccc([N+](=O)[O-])cn4)cc3)c2C)cc1 | 10.8
56 | O=C(C1CCCN(S(=O)(=O)c2cnc[nH]2)C1)N1CCN(c2ccc(Cl)cc2)CC1 (stereo not shown) | -35
57 | O=C(CSc1nc2c(sc3ccccc32)c(=O)n1CCO)NCC1CCCO1 (stereo not shown) | -3.42
58 | COc1ccc(/C=C(\NC(=O)c2cccs2)C(=O)Nc2cccc3ccccc23)cc1OC | -7.06
59 | Cc1ccc(NC(=O)COC(=O)CNC(=O)c2cccc([N+](=O)[O-])c2)cc1S(=O)(=O)N1CCCCCC1 | -49.1
60 | Cc1ccc(N2CCN(CCc3nc4cc(NC(=O)c5ccco5)ccc4n3C)CC2)cc1 | -70.7
61 | COc1ccccc1C(=O)NCC(=O)OCC(=O)c1ccc2c(c1)-c1ccccc1C2 | -0.208
62 | CN(Cc1ccc(F)cc1)C(=O)c1sccc1-c1ccccc1 | 0.217
63 | Cc1ccc(S(=O)(=O)N(C)C)cc1NC(=O)COC(=O)CC1CCCC1 | -74.2

Row | Structure (SMILES) | hERG current change (%, negative = inhibition) at 10uM [%]
64 | Cc1ccc(C)c(COc2coc(CN3CCN(C(=O)c4ccco4)CC3)cc2=O)c1 | -100
65 | O=C(COc1ccc(Cl)cc1)N1CCN(C(=O)c2cccs2)CC1 | -74.5
66 | O=C(Nc1ccc(Cl)cc1)c1cccnc1N1CCCCC1 | -13.3
67 | COc1ccccc1C(=O)Nc1c(C(=O)N2CCN(C)CC2)oc2ccccc12 | -45.2
68 | Cc1cccc(N2C(=O)c3cccc(Oc4ccc(Cl)cc4)c3C2=O)c1 | 4.76
69 | CC1CCC2(CC1)NC(=O)N(CC(=O)NCc1cccs1)C2=O (stereo not shown) | 1.95
70 | CN1CCN(CC(=O)Nc2c(C(=O)c3ccccc3)oc3ccccc23)CC1 | -78.9
71 | COc1ccc(Nc2nc(-c3cccs3)nc3ccccc23)cc1S(=O)(=O)N1CCOCC1 | -17.5
72 | NC(=O)c1nsc(C(=O)N(Cc2ccco2)C(C(=O)NCc2ccc(F)cc2)c2ccc(O)cc2)c1N (stereo not shown) | -43.8
73 | O=S(=O)(NCCCc1ccccc1)c1ccccc1 | 10.3
74 | Brc1c(-c2ccccc2)nc2n1Cc1ccccc1-2 | 21.8
75 | O=C(NCc1ccco1)c1cc2ccccc2o1 | 11.8
76 | CC(C)Sc1nnc([C@@H]2CCCN2C(=O)OC(C)(C)C)o1 | 14.7
77 | CCOC(=O)c1cc2sccc2n1CC(=O)N1CCN(C(=O)c2ccco2)CC1 | -48.2
78 | Cc1cccc(-c2sc(Nc3ccccc3)n[n+]2-c2ccccc2)c1.[Cl-] | -72
79 | CCCn1c(=O)n(C)c(=O)c2c(SCC(=O)NC34CC5CC(CC(C5)C3)C4)nc(CC(C)C)nc21 | 8.5
80 | COc1ccc(C(=O)N/N=C/c2ccc(N3CCOCC3)s2)cc1OC | 11.6
81 | COc1cccc(N2CCN(C(=S)Nc3ccc(F)cc3)CC2)c1 | 16.1
82 | Cc1ccc(NC(=O)COc2ccc(CCO)cc2-n2nc3ccccc3n2)cc1C | 6.89

— paper PMC4336329 (PLoS ONE, 2015)
